Results published in the supplement of paper PMC11732987, “Enantioselective OTUD7B fragment discovery through chemoproteomics screening and high-throughput optimisation” (Communications Chemistry, 2025).

Assays:
Experiment in all cases: log2 ratio of Biotin-Ahx-Ub-VS probe labelling (fragment/DMSO); higher = less target engagement (more negative = stronger competition), active = hit call of the paper (q ≤ 0.05, log2 ratio ≤ -1)
Conditions in all cases: compound concentration: 200 uM; treatment time: 3 h
[1] = target: T1, USP19 (UniProt O94966)
T1 sequence (whole entry): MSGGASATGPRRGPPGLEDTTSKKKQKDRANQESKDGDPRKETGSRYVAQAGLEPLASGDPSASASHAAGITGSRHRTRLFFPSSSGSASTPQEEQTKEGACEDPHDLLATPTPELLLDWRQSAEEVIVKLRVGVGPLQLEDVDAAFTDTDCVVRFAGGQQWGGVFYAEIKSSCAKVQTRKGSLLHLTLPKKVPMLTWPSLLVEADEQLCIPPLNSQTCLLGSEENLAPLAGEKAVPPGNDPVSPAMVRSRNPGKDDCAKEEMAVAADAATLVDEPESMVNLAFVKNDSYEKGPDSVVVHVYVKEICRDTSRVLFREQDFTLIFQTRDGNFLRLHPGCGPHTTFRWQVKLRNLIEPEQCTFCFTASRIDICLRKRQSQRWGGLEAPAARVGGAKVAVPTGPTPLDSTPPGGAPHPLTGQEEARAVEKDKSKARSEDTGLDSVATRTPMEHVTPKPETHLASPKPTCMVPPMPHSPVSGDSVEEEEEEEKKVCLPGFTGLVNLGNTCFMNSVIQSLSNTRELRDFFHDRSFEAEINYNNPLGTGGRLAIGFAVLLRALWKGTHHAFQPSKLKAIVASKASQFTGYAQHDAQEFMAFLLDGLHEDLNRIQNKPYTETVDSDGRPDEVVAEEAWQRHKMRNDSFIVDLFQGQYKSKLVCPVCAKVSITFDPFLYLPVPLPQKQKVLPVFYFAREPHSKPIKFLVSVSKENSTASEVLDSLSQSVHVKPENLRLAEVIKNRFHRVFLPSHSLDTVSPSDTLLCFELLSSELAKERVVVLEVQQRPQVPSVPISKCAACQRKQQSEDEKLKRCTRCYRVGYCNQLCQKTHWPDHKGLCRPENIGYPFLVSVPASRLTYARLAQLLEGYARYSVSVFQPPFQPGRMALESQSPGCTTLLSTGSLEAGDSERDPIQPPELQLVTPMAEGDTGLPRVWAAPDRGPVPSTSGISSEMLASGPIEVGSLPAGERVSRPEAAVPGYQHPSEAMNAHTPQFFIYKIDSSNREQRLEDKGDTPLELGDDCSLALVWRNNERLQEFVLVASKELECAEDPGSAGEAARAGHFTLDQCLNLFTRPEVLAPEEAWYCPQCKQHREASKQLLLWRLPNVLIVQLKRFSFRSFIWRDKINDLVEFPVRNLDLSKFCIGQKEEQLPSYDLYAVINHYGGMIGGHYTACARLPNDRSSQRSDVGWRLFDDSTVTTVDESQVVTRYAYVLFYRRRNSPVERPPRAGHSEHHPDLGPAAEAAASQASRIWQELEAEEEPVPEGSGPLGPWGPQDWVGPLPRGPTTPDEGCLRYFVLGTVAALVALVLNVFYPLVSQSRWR
In short: (§1)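 HEK293T lysate, 495 µg per sample in Tris/CHAPS/IGEPAL buffer with protease inhibitors, was treated in triplicate with fragment at 200 µM or vehicle for 3 h and then with Biotin-Ahx-Ub-VS at 0.5 µM final for 1 h. Labelled DUBs were NeutrAvidin-enriched, digested with LysC and trypsin, and run by diaPASEF LC-MS/MS. Spectronaut label-free quantities were global-median-normalised, and values are average log2 fragment/vehicle ratios by unpaired t-test on proteins with ≥2 unique peptides.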

[2] = target: T2, USP22 (UniProt Q9UPT9)
T2 sequence (whole entry): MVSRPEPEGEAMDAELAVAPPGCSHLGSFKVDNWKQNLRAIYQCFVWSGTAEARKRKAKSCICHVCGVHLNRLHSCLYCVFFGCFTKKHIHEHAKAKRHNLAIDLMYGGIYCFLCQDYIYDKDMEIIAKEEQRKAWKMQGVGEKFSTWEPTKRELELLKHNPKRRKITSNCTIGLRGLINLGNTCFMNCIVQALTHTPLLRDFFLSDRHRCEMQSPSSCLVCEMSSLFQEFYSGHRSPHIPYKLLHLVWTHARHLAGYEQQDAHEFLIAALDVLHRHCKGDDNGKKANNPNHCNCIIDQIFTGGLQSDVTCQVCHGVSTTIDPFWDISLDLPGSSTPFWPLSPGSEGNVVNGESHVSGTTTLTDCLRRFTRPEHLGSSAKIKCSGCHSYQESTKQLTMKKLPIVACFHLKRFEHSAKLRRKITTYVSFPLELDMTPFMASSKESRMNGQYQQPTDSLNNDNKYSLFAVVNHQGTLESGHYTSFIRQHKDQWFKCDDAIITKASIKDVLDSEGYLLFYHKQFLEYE
In short: as §1

[3] = target: USP24 (UniProt Q9UPU5)
Sequence of USP24 (Q9UPU5 whole entry): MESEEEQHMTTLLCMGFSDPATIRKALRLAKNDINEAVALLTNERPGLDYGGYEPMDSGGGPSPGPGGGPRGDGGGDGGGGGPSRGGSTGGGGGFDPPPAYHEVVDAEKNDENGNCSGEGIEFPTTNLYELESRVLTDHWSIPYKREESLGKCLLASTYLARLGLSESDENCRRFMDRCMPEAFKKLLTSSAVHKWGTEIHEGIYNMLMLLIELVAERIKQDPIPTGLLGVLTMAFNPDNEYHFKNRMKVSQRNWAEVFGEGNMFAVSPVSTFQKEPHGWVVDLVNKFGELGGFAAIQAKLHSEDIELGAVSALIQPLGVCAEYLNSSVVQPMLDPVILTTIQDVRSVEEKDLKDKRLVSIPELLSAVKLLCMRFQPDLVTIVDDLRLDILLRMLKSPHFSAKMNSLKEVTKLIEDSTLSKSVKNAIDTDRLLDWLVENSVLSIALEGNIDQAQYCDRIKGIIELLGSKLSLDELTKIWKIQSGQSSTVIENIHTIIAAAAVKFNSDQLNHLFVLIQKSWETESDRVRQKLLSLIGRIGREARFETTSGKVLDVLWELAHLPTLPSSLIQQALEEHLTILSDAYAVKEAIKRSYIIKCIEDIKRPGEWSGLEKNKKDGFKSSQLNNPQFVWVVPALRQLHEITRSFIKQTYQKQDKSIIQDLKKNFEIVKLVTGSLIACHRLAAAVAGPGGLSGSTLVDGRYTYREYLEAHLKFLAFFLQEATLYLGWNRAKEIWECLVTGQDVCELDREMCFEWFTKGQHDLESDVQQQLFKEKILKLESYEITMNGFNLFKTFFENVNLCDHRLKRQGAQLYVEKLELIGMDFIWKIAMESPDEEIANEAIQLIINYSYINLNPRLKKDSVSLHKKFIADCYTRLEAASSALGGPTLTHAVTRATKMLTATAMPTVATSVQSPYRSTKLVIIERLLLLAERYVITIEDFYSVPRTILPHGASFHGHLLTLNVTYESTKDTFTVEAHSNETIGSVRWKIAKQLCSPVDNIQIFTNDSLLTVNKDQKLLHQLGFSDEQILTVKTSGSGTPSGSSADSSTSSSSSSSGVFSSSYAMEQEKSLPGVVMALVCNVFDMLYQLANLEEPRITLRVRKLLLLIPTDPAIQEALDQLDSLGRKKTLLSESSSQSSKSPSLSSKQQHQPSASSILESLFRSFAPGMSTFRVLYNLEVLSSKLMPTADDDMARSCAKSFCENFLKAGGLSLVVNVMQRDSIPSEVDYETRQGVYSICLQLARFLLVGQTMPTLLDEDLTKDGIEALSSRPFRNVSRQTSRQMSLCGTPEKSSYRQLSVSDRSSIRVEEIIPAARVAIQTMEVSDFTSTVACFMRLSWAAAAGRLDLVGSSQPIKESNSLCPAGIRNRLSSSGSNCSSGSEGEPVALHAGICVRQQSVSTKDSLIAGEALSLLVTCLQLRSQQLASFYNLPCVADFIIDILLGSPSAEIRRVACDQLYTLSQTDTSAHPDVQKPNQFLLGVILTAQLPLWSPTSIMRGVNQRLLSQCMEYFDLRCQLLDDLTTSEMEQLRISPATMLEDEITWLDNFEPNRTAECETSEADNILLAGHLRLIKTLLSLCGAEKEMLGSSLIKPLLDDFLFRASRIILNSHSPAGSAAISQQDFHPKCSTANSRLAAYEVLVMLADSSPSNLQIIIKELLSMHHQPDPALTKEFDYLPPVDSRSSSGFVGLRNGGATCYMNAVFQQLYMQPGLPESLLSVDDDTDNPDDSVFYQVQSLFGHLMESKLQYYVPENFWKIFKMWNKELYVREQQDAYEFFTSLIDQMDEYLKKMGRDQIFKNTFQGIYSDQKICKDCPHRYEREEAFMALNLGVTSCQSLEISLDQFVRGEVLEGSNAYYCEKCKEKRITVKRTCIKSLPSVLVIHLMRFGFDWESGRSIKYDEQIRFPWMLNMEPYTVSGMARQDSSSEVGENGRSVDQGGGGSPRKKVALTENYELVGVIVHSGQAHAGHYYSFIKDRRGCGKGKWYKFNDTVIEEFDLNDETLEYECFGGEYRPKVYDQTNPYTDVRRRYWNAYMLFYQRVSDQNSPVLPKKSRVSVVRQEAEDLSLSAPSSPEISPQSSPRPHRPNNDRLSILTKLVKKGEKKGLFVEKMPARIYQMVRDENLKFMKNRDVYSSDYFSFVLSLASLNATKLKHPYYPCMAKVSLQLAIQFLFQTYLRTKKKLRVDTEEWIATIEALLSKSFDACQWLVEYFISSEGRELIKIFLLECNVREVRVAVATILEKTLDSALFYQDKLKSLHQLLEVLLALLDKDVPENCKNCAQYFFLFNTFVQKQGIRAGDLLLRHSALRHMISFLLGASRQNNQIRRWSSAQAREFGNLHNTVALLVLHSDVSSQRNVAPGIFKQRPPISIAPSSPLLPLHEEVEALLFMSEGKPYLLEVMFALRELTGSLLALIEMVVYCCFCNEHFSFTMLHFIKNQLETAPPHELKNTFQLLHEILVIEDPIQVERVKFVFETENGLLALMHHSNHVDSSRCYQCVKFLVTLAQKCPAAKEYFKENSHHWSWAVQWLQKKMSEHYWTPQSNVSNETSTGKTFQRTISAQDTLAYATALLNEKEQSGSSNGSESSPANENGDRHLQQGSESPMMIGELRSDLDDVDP
In short: as §1

[4] = target: T3, USP25 (UniProt Q9UHP3)
T3 sequence (whole entry): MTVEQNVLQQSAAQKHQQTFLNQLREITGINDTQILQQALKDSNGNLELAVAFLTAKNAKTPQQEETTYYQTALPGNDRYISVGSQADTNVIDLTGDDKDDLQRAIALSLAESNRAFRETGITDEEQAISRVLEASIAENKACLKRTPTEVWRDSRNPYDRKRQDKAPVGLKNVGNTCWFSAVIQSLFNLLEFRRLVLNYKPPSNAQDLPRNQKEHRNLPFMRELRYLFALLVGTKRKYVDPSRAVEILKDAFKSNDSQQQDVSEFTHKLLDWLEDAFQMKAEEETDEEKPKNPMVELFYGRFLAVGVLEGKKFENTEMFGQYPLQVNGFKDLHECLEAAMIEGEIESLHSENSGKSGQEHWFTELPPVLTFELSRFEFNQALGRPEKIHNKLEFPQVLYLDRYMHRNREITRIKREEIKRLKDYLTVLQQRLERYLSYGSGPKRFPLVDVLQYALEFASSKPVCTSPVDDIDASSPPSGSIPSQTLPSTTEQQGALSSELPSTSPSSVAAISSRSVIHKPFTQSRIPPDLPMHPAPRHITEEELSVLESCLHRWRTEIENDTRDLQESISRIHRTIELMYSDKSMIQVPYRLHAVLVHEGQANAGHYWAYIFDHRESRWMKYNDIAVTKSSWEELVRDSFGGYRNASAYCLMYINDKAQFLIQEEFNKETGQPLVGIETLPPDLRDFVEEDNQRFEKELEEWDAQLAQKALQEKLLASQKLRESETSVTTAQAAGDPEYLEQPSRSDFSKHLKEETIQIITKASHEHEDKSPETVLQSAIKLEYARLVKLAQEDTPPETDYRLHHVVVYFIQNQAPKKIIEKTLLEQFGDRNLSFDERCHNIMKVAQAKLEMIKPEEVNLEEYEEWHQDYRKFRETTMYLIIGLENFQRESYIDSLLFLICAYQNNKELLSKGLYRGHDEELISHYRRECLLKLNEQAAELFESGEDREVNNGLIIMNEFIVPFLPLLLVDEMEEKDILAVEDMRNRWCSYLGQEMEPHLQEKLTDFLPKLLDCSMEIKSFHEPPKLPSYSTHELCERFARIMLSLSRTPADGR
In short: as §1

[5] = target: T4, USP28 (UniProt Q96RU2)
T4 sequence (whole entry): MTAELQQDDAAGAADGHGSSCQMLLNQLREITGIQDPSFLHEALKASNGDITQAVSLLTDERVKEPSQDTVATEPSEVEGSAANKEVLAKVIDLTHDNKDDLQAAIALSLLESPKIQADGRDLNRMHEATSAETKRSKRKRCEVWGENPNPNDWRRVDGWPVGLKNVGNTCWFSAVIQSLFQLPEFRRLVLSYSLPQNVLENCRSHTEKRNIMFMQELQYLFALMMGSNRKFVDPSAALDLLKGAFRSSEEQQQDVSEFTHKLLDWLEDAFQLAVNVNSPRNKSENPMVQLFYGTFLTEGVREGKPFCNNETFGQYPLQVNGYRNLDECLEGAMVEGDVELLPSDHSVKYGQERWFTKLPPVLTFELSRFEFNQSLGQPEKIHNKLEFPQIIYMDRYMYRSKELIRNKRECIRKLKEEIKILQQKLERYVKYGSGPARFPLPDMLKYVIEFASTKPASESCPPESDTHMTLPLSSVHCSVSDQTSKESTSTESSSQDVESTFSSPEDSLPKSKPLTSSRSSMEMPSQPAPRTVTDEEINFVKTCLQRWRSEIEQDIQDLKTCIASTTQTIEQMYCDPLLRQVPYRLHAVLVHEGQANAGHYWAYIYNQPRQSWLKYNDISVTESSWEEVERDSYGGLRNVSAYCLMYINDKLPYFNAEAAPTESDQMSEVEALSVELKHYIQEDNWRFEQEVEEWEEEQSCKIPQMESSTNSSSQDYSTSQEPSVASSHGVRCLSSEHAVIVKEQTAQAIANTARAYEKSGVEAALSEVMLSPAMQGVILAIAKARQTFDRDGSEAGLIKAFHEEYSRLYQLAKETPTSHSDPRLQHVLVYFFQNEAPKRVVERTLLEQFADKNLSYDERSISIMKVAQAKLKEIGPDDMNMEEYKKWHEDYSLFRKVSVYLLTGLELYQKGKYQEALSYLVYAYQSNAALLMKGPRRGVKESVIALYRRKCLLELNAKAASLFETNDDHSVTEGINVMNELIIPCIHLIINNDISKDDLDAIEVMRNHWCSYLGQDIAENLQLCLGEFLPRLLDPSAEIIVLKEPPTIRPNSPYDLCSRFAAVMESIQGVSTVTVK
In short: as §1

Measured: log2 ratio of Biotin-Ahx-Ub-VS probe labelling

O=C(CCl)N1CCC(O)(Cc2ccc(F)cc2)C1 (stereo not given)
inactive: [1] -0.323 | [2] -0.265 | [3] -0.262 | [4] -0.107 | [5] -0.353
